Results on eight compounds are retold here after PubChem BioAssay AID1037 (National Center for Advancing Translational Sciences (NCATS), 2008).

SMILES strings stand for the structures. Calls of active or inactive are those of the source. Calls follow the shape of the full dose curve.

This test in a line: NSCLC 2 Cell Viability Secondary Assay for qHTS Assay for Epigenetic Modulators. As to conditions: NSCLC 2 viability, MTS absorbance, 4 days. From the text:
NIH Molecular Libraries Screening Centers Network [MLSCN] NIH Chemical Genomics Center [NCGC] MLSCN Grant: 1 X01 MH079860-01 Assay Provider: Elisabeth D. Martinez, University of Texas SW Medical Center NCGC Assay Overview: This secondary assay characterizes selected actives identified in the qHTS of the Locus Derepression (LDR) assay (PubChem AID 597). The LDR assay detects the derepression of a GFP reporter that is stably integrated in a region of the genome of murine c127i mammary cells that is presumably silenced. Compounds that cause derepression of the locus to express GFP are identified by enumerating GFP positive cells using a laser-scanning microplate cytometer. Selected LDR actives were assayed for killing of NSCLC 2, a patient-derived nonsmall cell lung carcinoma line. Known epigenetic drugs, like histone deacetylase inhibitors, can block cancer cell growth. NSCLC 2 cell viability was measured using Cell Titer 96 AQueous One (Promega), an assay which detects the ability of metabolically active cells to reduce a tetrazolium salt substrate (MTS), into a soluble formazan product that can be measured by colorimetry.
NCGC Assay Protocol Summary NSCLC 2 cells were plated in 96-well flat bottom tissue culture dishes (Corning) and grown overnight at 37 C and 5% CO2, then treated with compounds, incubated 4 days, and assayed for viability using the Cell Titer 96 AQueous One kit (Promega) according to the manufacturer's protocol. Absorbance at 490 nm and 650 nm (reference) was measured by a Spectra Max (Molecular Devices). Data were normalized to the untreated control (100% viability). Each cell line was tested in one or two independent assays, each containing 4 or 8 replicates. For further details, see R.L. Johnson, W. Huang, A. Jadhav, C.P. Austin, J. Inglese, E.D. Martinez, A Quantitative High-Throughput Screen Identifies Potential Epigenetic Modulators of Gene Expression, Analytical Biochemistry (2007), doi: 10.1016/j.ab.2007.12.028
In the case of `O=Nc1ccc(O)c2ncccc12`, the Potency was 1000 nM (active).

Take `O=C(CSc1cccc2cccnc12)NCc1ccccc1`: the compound was called inactive.

As for `CC(C)C(=O)NC(c1ccc(N(C)C)cc1)c1ccc2cccnc2c1O` (stereo not drawn), the Potency was 200 nM (active). On to `O=C(CSc1cccc2cccnc12)N1CCCC1`, for which the compound was called inactive.

For `CN1C(=S)SC(c2ccccc2)N(C)C1c1ccccc1` (stereo not drawn), the compound was classed as inactive. In the case of `CC(/C=C/C(=O)NO)=C\[C@@H](C)C(=O)c1ccc(N(C)C)cc1`, the Potency is 40 nM (active). Still for that read-out and setting: then `CC(C)C(=O)NC(c1ccco1)c1ccc2cccnc2c1O` (stereo not drawn), with 800 nM (active); and `CC(C)C(=O)NC(c1ccco1)c1cc([N+](=O)[O-])c2cccnc2c1O` (stereo not drawn), with 6000 nM (active).
